In the supplement of paper PMC6555819 one finds PBM binding z-score data, which are given here for 22 sequences.

The subject of the assay is PPARg:RXRa 30nM:10nM, anti-RXR (NR concentration 30 nM, RXRa partner concentration 10 nM). Description: PBM binding z-score (relative to random genomic background probes); higher = stronger binding; sequences stand for … in GC…GCGATTGACAGCGTAGAATGAAGG
Summed up: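 Regression normalization was applied to scanned fluorescence from custom Agilent 4×180K protein-binding microarrays. Before scanning, arrays were incubated 1 h with ligand-free nuclear receptor dimers, and binding was detected with antibodies against each partner (one per run). Binding z-scores use the random background probes as reference.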
TAGCCTAGGTCATTGGGCCACTATAGTACGCATC had a PBM binding z-score of 1.41.
Regarding TAGCCTAGGACATTGGGCCAGTATAGTACGCATC, the PBM binding z-score was -0.241.
The result for ATCTCTAGGTAAGACTCGGTTCAGTGAAGAACGC reads 0.0672; that for ACTAGCAGGCCAAGGGTCTCTCAAGATTAGTCCG, 2.15.
The sequence CCTAGCAGGCCAGGGTCACTCTAGCATTTCGCTT yielded a PBM binding z-score of -0.703.
As for GCTTGTTGGTCAGTAAAAGGTCACACACCGGTCG, the PBM binding z-score was found to be 2.37.
Take TCATATAGGTAAACAGGTGAAAGTGCGTAAGTTA: the PBM binding z-score is 4.64.
As for ATCTCTAGGCAAAGTTCAGTGAAAGATCGATAGA, the PBM binding z-score is 1.93.
For the sequence ATCTCTAGTTAAAGTTCAGTGAAAGATCGATAGA, the PBM binding z-score was 1.74.
Regarding CCGACTGGGGCAAAGGTTACTATACTCAGTACGA, the PBM binding z-score stood at 8.85.
The result for TCTTGCAGATCAAGCAGGTTAAGAAAGCCTGAGT reads 1.76; that for CGTACTGGGCCATTCAGAGGTCATTGATCATATG, 0.848; that for CGACAAAGTTCAACTAAGGTAACGTAAAGCACGC, 2.16.
TCGGCTAGGTCAACGATGGTCAGCTAATCTGCTA came in with a PBM binding z-score of 1.62.
The result for AGAATGAGGTGACCAAAGATCAGGGAAACGCTTG reads 0.478; that for GCGACTGGGGCAAAGCAGGTTACGATAAGGTTGG, -0.188; that for TCAAATAGGTAATACAGGTGAAAGTCGGCATCTA, 4.16.
Sequence GTAACGAGGGCATTCGAGTTGATAGCATGGCGAT yielded a PBM binding z-score of 0.115.
Regarding CCTATTTGTTGACCATAAGGGCAACCGAAGCTCG, the PBM binding z-score is 0.245.
In turn, CCGGCTAGGTCATGGTCAGCTAATCTACAGTATG registered a PBM binding z-score of 0.212.
CCAGACAGGTGAAAGGGAACTCAGTCTGGTACGC registered a PBM binding z-score of 1.06.
The result for CGAACTAGGTCATCCAGGGCAGTGAATACATTGA reads 4.15.
